Laboratory results: PubChem BioAssay (NCI)
This is part of a sample that, as a whole, favours compounds with a hit. Of some 79,000 tested, about 15% had one in any assay. Active and inactive are the calls of the source. Rule as the data show it: active = growth inhibition above about 70%; inactive = the rest.

Legend:
[1] = NCI Yeast Anticancer Drug Screen. Data for the rad50 strain (AID 155);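 also: 0% = growth of vehicle-only cultures of the same strain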; conditions: S. cerevisiae rad50 strain growth inhibition; at 50.0 µM; active compounds read high
In short: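 A DNA repair-deficient yeast mutant serves as the test organism; compound-induced growth inhibition is calculated against vehicle-treated cells.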

[2] = NCI Yeast Anticancer Drug Screen. Data for the mec2-1 strain (AID 157); conditions: S. cerevisiae mec2-1 strain, at 50.0 µM, active compounds read high
In short: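 Compounds were applied to mec2-1 yeast cells. Their growth was then compared with that of vehicle-treated cultures to give growth inhibition.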

[3] = NCI Yeast Anticancer Drug Screen. Data for the sgs1 mgt1 strain (AID 161);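 also: 0% = growth of cultures given vehicle only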; conditions: S. cerevisiae sgs1 mgt1 strain, at 50.0 µM, active compounds read high
In short: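 Growth of a repair-deficient yeast mutant was monitored after compound treatment and expressed as inhibition relative to vehicle-treated cultures.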

[4] = NCI Yeast Anticancer Drug Screen. Data for the cln2 rad14 strain (AID 165);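 also: 0% = growth equal to vehicle treated cultures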; conditions: S. cerevisiae cln2 rad14 strain, at 50.0 µM, active compounds read high
In short: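 Strain: cln2 rad14 yeast, altered in cell cycle control and DNA damage repair. Read-out: growth inhibition vs vehicle.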

[5] = NCI Yeast Anticancer Drug Screen. Data for the bub3 strain (AID 167); conditions: S. cerevisiae bub3 mutant strain, at 50.0 µM, active compounds read high
In short: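 Inhibition values come from growth of compound-treated mutant yeast normalised to vehicle-treated controls.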

[6] = NCI Yeast Anticancer Drug Screen. Data for the mlh1 rad18 strain (AID 175); conditions: S. cerevisiae mlh1 rad18 strain growth inhibition; at 50.0 µM; active compounds read high
In short: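 A repair-deficient yeast strain is exposed to test compound, and growth is scored relative to vehicle-treated controls.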

Measured: growth inhibition

Nc1nc(N)nc(N2CCCCC2)n1
inactive: [1] -23.3% | [2] -5.75% | [3] -16.4% | [4] -41.2% | [5] -4.25% | [6] -19.9%

CC(=O)/C(C)=N\OC(=O)Nc1ccccc1
inactive: [1] 1.2% | [2] -8.2% | [3] -2.65% | [4] -7% | [5] 9.4% | [6] -9.95%

Cc1[nH]nc(C(N)=O)c1[N+](=O)[O-]
inactive: [1] -0.75% | [2] 4.95% | [3] 20.2% | [4] -36.8% | [5] -6.7% | [6] 0.35%

O=[N+]([O-])c1c(O)c(CNCCCO)cc(CNCCCO)c1O
inactive: [1] 13.5% | [2] 29.8% | [3] 18.9% | [4] 19.6% | [5] 25.9% | [6] 43.1%

CCCCNc1ccc(-c2ccc(NCCCC)cc2)cc1
inactive: [1] 31.9% | [2] 4.3% | [3] -3.8% | [4] -36.1% | [5] -5.3% | [6] 59.5%

NNc1ncnc2c1ncn2C1OC(CO)C(O)C1O (stereo not drawn)
inactive: [1] -9.85% | [2] -12.8% | [3] 0.15% | [4] -21.9% | [5] 1.45% | [6] -15.2%

CCOC(=O)C(C#N)=C1CCN(C)CC1
inactive: [1] 8.45% | [2] -4.75% | [3] -0.75% | [4] 10.2% | [5] -27.4% | [6] -5.6%

C/C(O)=C(/C=N/C(=S)Nc1ccccc1)C(=O)Nc1ccccc1C
inactive: [1] 25.9% | [2] 5.6% | [3] 40.3% | [4] -4.5% | [5] 27.7% | [6] 24.9%

Nc1nc(Cl)cc(Cl)n1
inactive: [1] 6.65% | [2] 3.15% | [3] 0% | [4] 5.05% | [5] 2.85% | [6] 3.25%

CN1CCCN(C(c2ccccc2)c2ccc(Br)cc2)CC1 (stereo not drawn)
inactive: [1] 40% | [2] 1.95% | [3] 19.8% | [4] 24.1% | [5] 30.9% | [6] 46%

C=CCS(C)(=O)=O
inactive: [1] -13.8% | [2] -18.6% | [3] -11.8% | [4] 5.7% | [5] -0.8% | [6] -3.65%

NNC(=O)N/N=C1\C(=O)N(c2nccs2)C(=O)C(=O)C1c1nc2ccccc2s1 (stereo not drawn)
inactive: [1] -26.1% | [2] -21.8% | [3] -33% | [4] 10.8% | [5] -5.15% | [6] -19.4%

Cc1ccc(/C=N/NC(N)=S)s1
inactive: [1] 24.9% | [2] 1.9% | [3] 49.1% | [4] -41.5% | [5] -12.8% | [6] 48.5%

Cc1ccc(NCN2C(=O)c3ccccc3C2=O)c(C)n1
inactive: [1] 4.7% | [2] -28.4% | [3] 8.05% | [4] 11.3% | [5] 7% | [6] -0.65%

C=CCC(OC(C)=O)c1ccc(C(C)C)cc1 (stereo not drawn)
inactive: [1] 4% | [2] 0.9% | [3] -23.4% | [4] -55.1% | [5] -0.5% | [6] 5.45%

CC(=O)Nc1ncc(S(=O)(=O)c2ccc([N+](=O)[O-])cc2)s1
inactive: [1] -28.1% | [2] -57.5% | [3] -17.1% | [4] -7.55% | [5] -41.2% | [6] -32.1%

O=C(NC1CCCCC1)c1ccc(Cl)cc1
inactive: [1] 4.55% | [2] -6.7% | [3] -20.1% | [4] 12.7% | [5] -17.6% | [6] -1.85%

C=CCc1cc(OC)c(OC)c(OC)c1
inactive: [1] 7.8% | [2] -4.2% | [3] -16.3% | [4] -6.6% | [5] -9.7% | [6] -4%

CCNC(=O)OCCc1c2ccccc2nc2ccccc12
inactive: [1] 51.4% | [2] 36.5% | [3] 42.4% | [4] 36.1% | [5] 12.7% | [6] 54.2%

Cc1onc(-c2ccccc2Cl)c1C(=O)Cl
inactive: [1] -41.3% | [2] -41.3% | [3] -13.2% | [4] 4.5% | [5] -31.1% | [6] -29.3%

S=C=Nc1ccc2ccccc2c1
inactive: [1] 15.3% | [2] -12.4% | [3] -5.9% | [4] 10.6% | [5] 2.35% | [6] 21.1%

CC(C)c1ccc(C(=O)OCCCl)cc1
inactive: [1] 29.7% | [2] 9% | [3] 6.6% | [4] -3.05% | [5] -4.2% | [6] 23.8%

CCC(C)c1c(N)n(S(=O)(=O)c2ccc(C)cc2)oc1=O (stereo not drawn)
inactive: [1] -25.2% | [2] 6.8% | [3] 6.4% | [4] -25% | [5] 16.6% | [6] -3.45%

CCCCCCCCCc1ccc(OC(C)=O)cc1
inactive: [3] 42.2%
active: [1] 99.3% | [2] 97.2% | [4] 98% | [5] 94.2% | [6] 98.4%

Oc1ccc(N=Cc2ccc(OCc3ccccc3)cc2)cc1
inactive: [1] 2.5% | [2] -29.9% | [3] 15.2% | [4] 0.25% | [5] 2.55% | [6] -4.1%

CCOP(=O)(OCC)/C(=C\N1C(=O)CC(=O)NC1=S)C(=O)OC
inactive: [1] -29.9% | [2] -31.4% | [3] -18.9% | [4] 7.6% | [5] -6.45% | [6] -5.55%

NC(=S)N/N=C/c1ccc(OC(=O)COc2ccc(Cl)cc2)cn1
inactive: [1] 5.65% | [2] 7.85% | [3] 31.4% | [4] -1.25% | [5] 4.2% | [6] 9.5%

COC(=O)C1=C(C)C(=O)CC1
inactive: [1] 16.7% | [2] -1.5% | [3] 11.8% | [4] -11.9% | [5] 13.9% | [6] 14.2%
